# Compound activity as filed in PubChem BioAssay.
# HPGD inh – qHTS Assay for Inhibitors of HPGD (15-Hydroxyprostaglandin Dehydrogenase). 15-hydroxyprostaglandin dehydrogenase [NAD(+)] (Homo sapiens), P15428. purified HPGD, NADH fluorescence kinetic, PGE2 substrate. Potency, µM, inactives show top-dose activity change, negative = inhibition, most hits filed as inhibitors. 4.3% of 150,000 active; also: potency is read from the fitted curve at half-maximal effect
#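 20 nM HPGD preincubated 15 min at room temperature with compound in 50 mM Tris-HCl pH 8, 0.01% Tween 20. Started with 1 mM NAD+ and 30 uM prostaglandin E2; NADH fluorescence (360/450 nm) read 5 times over 30-s intervals, last minus first.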
# ALDH1A1 inh – qHTS Assay for Inhibitors of Aldehyde Dehydrogenase 1 (ALDH1A1) | Aldehyde dehydrogenase 1A1 (Homo sapiens), P00352 | Purified ALDH1A1, NADH fluorescence, propionaldehyde substrate | Potency, µM (highest dose often 75.3 µM), for inactives: at the highest dose activity, negative = inhibition, usual class: inhibitors | 7.3% of 220,000 active;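 also: potency is read from the fitted curve at half-maximal effect; plate controls were no enzyme wells and a reference inhibitor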
# Target sequence (P00352 whole entry, looked up): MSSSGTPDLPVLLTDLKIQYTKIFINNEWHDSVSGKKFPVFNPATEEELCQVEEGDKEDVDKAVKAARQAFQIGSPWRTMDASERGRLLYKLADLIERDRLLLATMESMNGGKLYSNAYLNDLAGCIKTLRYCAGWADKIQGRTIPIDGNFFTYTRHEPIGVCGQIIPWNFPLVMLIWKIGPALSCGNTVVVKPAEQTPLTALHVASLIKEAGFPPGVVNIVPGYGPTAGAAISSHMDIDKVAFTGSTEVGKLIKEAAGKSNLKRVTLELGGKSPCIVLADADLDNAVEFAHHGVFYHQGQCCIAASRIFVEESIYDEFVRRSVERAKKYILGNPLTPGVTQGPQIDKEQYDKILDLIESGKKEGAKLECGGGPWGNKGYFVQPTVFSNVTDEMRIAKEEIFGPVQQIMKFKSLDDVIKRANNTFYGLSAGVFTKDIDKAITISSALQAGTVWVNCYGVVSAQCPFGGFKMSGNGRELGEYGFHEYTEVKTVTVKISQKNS
# Luc counter – Counterscreen for Luciferase (Kinase-Glo TM) Inhibition; Kinase-Glo luciferase, ATP luminescence, 8 min; 0.28% of 200,000 active; Potency, µM (titrated, usually from 38.3 µM), for inactives: top-dose activity change, negative = inhibition, usual class: inhibitors; active = well fitted inhibition curve with a large enough effect; inconclusive = small, poorly fitted or top-dose-only effect; also: potency is read from the fitted curve at half-maximal effect; nearly all actives have a fitted effect of over 60% in size
#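 Kinase-Glo luciferase light output from ATP and luciferin was measured with 10 uM ATP, within the enzyme's linear range. Buffer: 50 mM imidazole pH 7.2, 50 mM KCl, 7 mM MgCl2, 0.01% Tween 20, 0.05% BSA; luminescence read after 8 min at ambient temperature.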
# IMPase cell inh – qHTS Assay for Identifying the Cell-Membrane Permeable IMPase Inhibitors; Inositol monophosphatase 1 (Rattus norvegicus), P97697; CHO-M1 cells, IP1 accumulation, HTRF TR-FRET ratio; inhibition (IP1 accumulation), % at 46.1 µM; 120,000 tested, under 10 active; AID 901, 2007; active = well fitted curve in the direction sought with a large enough effect in the signal ratio, not every such curve was filed as active; inconclusive = small, poorly fitted or top-dose-only effect, or a change in a side signal; inactive = no such curve, though single readings can be large or run the other way; the % refers to the signal ratio;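 also: cells stimulated with carbachol in lithium chloride buffer; plate controls were DMSO basal wells for no effect and reference inhibitor wells for full effect; higher means more IMPase inhibition seen as more IP1 and lower FRET ratio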
# Target sequence (P97697 whole entry, looked up): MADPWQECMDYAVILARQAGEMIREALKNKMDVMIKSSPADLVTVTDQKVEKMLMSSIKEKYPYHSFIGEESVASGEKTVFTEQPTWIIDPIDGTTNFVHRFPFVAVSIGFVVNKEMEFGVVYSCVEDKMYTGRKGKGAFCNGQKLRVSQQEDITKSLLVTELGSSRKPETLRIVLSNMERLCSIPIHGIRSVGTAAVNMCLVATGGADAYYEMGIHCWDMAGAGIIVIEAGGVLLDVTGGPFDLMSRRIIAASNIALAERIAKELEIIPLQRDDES
#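 CHO-M1, 2000 cells/well, cultured 16–30 h; cpd up to 46 uM; carbachol (50 uM solution, stimulation buffer w/ 50 mM LiCl, pH 7.4), 30 min 37C; IP-One TR-FRET, 10 min RT; Ex 320/Em 665, 620; Hill-fit AC50.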
# Lamin A splicing – qHTS Assay for Modulators of Lamin A Splicing; HeLa LMNA splicing GFP/RFP minigene ratio, 48 h; Potency, µM (top dose mostly 46.1 µM), inactives show at the top dose ratio change, negative = inhibition, most hits filed as inhibitors; 0.01% of 200,000 active; AID 1487, 2009; active = well fitted inhibition curve with a large enough effect in the signal ratio, with a control signal flat, not every such curve was filed as active; inconclusive = small, poorly fitted or top-dose-only effect, or effect the other way, or a change in a side signal; the % refers to the signal ratio; also: potency is read from the fitted curve at half-maximal effect
#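 Read-out is the ratio of GFP to DsRed2 object intensity, acquired by 488 nm laser-scanning cytometry on HeLa lamin A-EGFP minigene reporter cells. Compound incubation 48 hrs at 37 °C in Opti-MEM with 2% FBS; DMSO 0.5% final.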
# PNC assembly inh – High Content Assay for Compounds that inhibit the Assembly of the Perinucleolar Compartment | PC3M PTB-GFP, PNC prevalence imaging, 16 h; hits give low values | activity change (PNC), negative = inhibition, % at 10 µM | 3.1% of 140,000 active;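 active = readout at or below -70, meaning at least 70% loss of cells showing the perinucleolar compartment, a nuclear body marking cancer cells; inconclusive = readout between -30 and a set limit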;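 also: plate controls were DMSO wells for no effect and camptothecin positive control wells for full effect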
#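 PC3M cells stably expressing PTB-GFP, 750–1000 cells/well, treated 16 h at 37 °C with compound (23 nl of library stock), in duplicate. After paraformaldehyde fixation and Hoechst stain, imaged at 20x; PNC prevalence scored by image analysis.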
# An asterisk follows results filed as active; ? = inconclusive; nt = no result shown; ! = a repeat was not active; [ ] = another dose, or the depositor's remark. Shown are actives, neighbours in structure and some others; about 10% of the full set was active somewhere. Unless noted, calls follow the shape of the dose curve; as a rule, active = well fitted inhibition curve with a large enough effect (not every such curve was filed as active); inconclusive = small, poorly fitted or top-dose-only effect, or another doubt; inactive = no such curve, though single readings can be large or run the other way. Unless noted, % is scaled to controls: 0 for no effect and ±100 for the full control effect.
SMILES,HPGD inh,ALDH1A1 inh,Luc counter,IMPase cell inh,Lamin A splicing,PNC assembly inh
COCCOC(=O)C1=C(C)NC(=O)NC1c1cn(-c2ccccc2)nc1-c1cccs1 (centres undefined),-4.1%,-8.5%,-5.1%,-3.6,9.4%,-26.6
COc1ccc(CCN(C)CCCOc2ccc(S(=O)(=O)c3[nH]c4ccccc4c3C(C)C)cc2)cc1OC,-12.0%,-15.3%,3.6%,4.0,nt,nt
Cc1cccc(OCCN2C(=O)c3ccccc3C2=O)c1,nt,8.7%,-1.9%,nt,nt,nt
O=C(C1CCN(S(=O)(=O)N2CCCCC2)CC1)N1CCCCC1,20µM*,?,-1.9%,nt,4.6%,25.7
COc1ccc(CCNC(=O)c2cnn(-c3cccc(C)c3)c2C2CCN(C(=O)OC(C)(C)C)CC2)cc1OC,nt,nt,nt,nt,1.6%[46 µM],nt
CCOC(=O)C1C(=O)C=C(c2ccc(C)cc2)CC1c1cccc([N+](=O)[O-])c1 (centres undefined),nt,2.51µM*,nt,-8.9,?,-1.0
O=C1NC(c2ccccc2)=CC(c2ccccc2)N1 (centres undefined),nt,3.6%,-2.8%,nt,-13.7%[46 µM],nt
CCc1c(C)nc2nc(-c3ccccc3)nn2c1NCc1ccc(C)cc1,nt,nt,nt,-12.5,nt,nt
COc1ccc(OCCOC(=O)c2cccs2)cc1,-29.7%,?,-10.4%,6.3,-0.4%,-26.4
O=C(NC1CCCC1)c1c[nH]c2ccc(F)cc2c1=O,-13.3%,?,-0.3%,3.4,-5.7%,-10.9
Cc1ccc(C(=O)/C=C/C(=O)O)cc1,?,0.447µM*,1.8%,8.2,?,7.0
Oc1cccc2ccc(SSc3ccc4cccc(O)c4n3)nc12,0.562µM*,3.98µM*,-8.6%[7.66 µM],nt,nt,nt
CCCCn1c(SCC2CCCO2)nc2cc(S(N)(=O)=O)ccc21 (centres undefined),-1.1%,-4.0%,-2.9%,3.5,24.6%,-26.1
O=C1C(Cl)=C(NCCCO)C(=O)c2ccccc21,-13.1%,-3.3%,-6.7%,21.4,?,-5.6
C/C=C/CSc1nc2c(c(=O)[nH]c(=O)n2C)n1Cc1ccc(C)cc1,17.8µM*,10µM*,2.4%,5.8,1.8%,26.4
S=c1[nH]nc(COc2ccccc2)n1Cc1ccccc1,?,11.2µM*,-2.6%,nt,?,51.5
Cc1cc(C(=O)NCCc2ccc(Cl)cc2)c2c(C)nn(-c3cccc(F)c3)c2n1,nt,nt,nt,nt,13.9%[46 µM],nt
S=c1[nH]nc(-c2ccc(Cl)cc2)n1Cc1ccccc1,?,11.2µM*,-5.6%,22.1,6.4%,4.7
COC(=O)[C@H](COC(C)(C)C)NC(=O)O[C@H]1C(=O)c2ccc(OC)cc2O[C@@H]1c1ccc2c(c1)OCO2,-9.6%,6.0%,-0.9%,nt,nt,nt
Cc1ccc(-n2cccc2/C=C2/C(=N)N3C(=NC2=O)SN=C3S(C)(=O)=O)cc1,nt,?,-1.6%,nt,?,nt
Cc1ccc(-n2c3nc(=O)[nH]c(=O)c-3cc3cc([N+](=O)[O-])ccc32)cc1C,31.6µM*,3.2%,2.6%,4.9,?,-15.9
CCOC(=O)c1cn(CC)c2ccc(S(=O)(=O)N3CC(C)CC(C)C3)cc2c1=O (centres undefined),-17.5%,14.1%,-2.3%,4.3,19.2%,24.3
CC1CCN(C(=O)COc2ccccc2F)CC1,25.1µM*,-5.9%,-2.1%,5.7,2.4%,28.9
c1ccc(CN=C2NN=C(c3ccccc3)CS2)cc1,nt,22.4µM*,-4.9%,nt,0.6%[46 µM],nt
COc1ccc(-c2cc(OC)c3c(C)oc(C)c3c(=O)c2)cc1OC,28.2µM*,11.2µM*,-2.6%,7.9,?,7.1
SMILES,HPGD inh,ALDH1A1 inh,Luc counter,IMPase cell inh,Lamin A splicing,PNC assembly inh
CC1=C(/C=C/C(C)=C/C=C/C(C)=C/CO)C(C)(C)CCC1,-0.1%,25.1µM*!,-1.3%,1.3,nt,nt
CC(C)OCC1CC(CC(=O)NC(=S)Nc2cccc([N+](=O)[O-])c2)C(=O)O1 (centres undefined),-11.6%,-0.1%,0.2%,-8.2,?,-100.0*
O=C(CCSc1ccccc1)Nc1nc2c(s1)COc1ccccc1-2,-25.6%,14.1µM*,-0.5%,13.2,20.4%,-19.5
CCOC(=O)c1ccccc1NC1(c2ccc(OC)cc2)C(=O)c2ccccc2C1=O,nt,nt,nt,nt,8.6%[46 µM],nt
CCCN1C(=O)C(O)(CC(=O)c2ccc(OC)c(OC)c2)c2ccccc21 (centres undefined),nt,nt,nt,1.3,nt,nt
O=C(CN1CCSCC1)N/N=C/c1ccc(F)c(F)c1,-9.3%,?,0.6%,4.2,9.0%,-113.4*
COc1cc(C(=O)Nc2ccc(S(=O)(=O)NC(C)(C)C)cc2)cc(OC)c1OC,-3.0%,7.6%,-0.8%,?,-6.1%,26.7
Cc1ccccc1CS(=O)(=O)c1nnc([C@H](Cc2ccccc2)NC(=O)OC(C)(C)C)o1,7.08µM*,14.1µM*,-2.8%,21.1,?,?
CCC/C(=N/NC(=O)c1ccc2c(c1)OCO2)c1cccs1,15.8µM*,?,-12.5%,nt,-1.9%,-22.1
Cc1cc(=O)[nH]c(S/C=C/c2ccccc2)n1,20µM*,-5.1%,?,-0.8,-7.4%,-29.1
COC(=O)C1C(=O)C2=C(CC1C)NC(C)=C(C(=O)OC1CCCCC1)C2c1ccc(N(C)C)cc1 (centres undefined),-15.8%,8.91µM*,0.8%,-6.5,-14.9%,-100.0*
O=C(Nc1cccnc1)c1ccc(C(=O)Nc2cccnc2)cc1,nt,9.7%,-1.6%,nt,nt,nt
Cc1c(C(=O)O)c(-c2ccccc2)nn1-c1ccccc1,-8.5%,-7.1%,-0.2%,1.0,0.7%,?
NC(=O)Cc1ccc(C(=O)c2ccc(Cl)cc2Cl)s1,nt,?,2.7%,nt,nt,nt
NC(=O)c1c(NC(=O)C2CCCO2)sc2c1CCC2 (centres undefined),-7.8%,22.4µM*,-3.7%,?,12.2%,0.5
CC(=O)c1cccc(NC(=O)C(Cc2ccccc2)NS(=O)(=O)c2ccc(Br)s2)c1 (centres undefined),nt,nt,nt,5.2,nt,nt
O=S(=O)(NC1CCCCCC1)c1cccc2cccnc12,-1.4%,14.1µM*,-5.3%,-2.8,?,4.4
CCOc1ccccc1C(=O)Nc1nnc(C(C)C)s1,-12.2%,1.26µM*,-0.5%,3.4,-7.7%,25.4
Clc1ccccc1-c1cc(NCc2ccccc2)ncn1,nt,-14.5%,nt,nt,?,nt
CCOC(=O)C1=C(C)C(c2ccccc2)NC(=S)N1 (centres undefined),2.4%,2.51µM*,-4.5%,-5.0,-2.9%,29.4
CCOc1ccccc1NC(=O)CN(C)S(=O)(=O)c1ccc(OC)c(C)c1,15.8µM*,?,1.0%,9.7,-5.5%,18.7
CCOc1ccc(S(=O)(=O)N2c3ccccc3CC2C)cc1 (centres undefined),-15.5%,?,-0.3%,0.0,?,-103.0*
C=CCC1(c2ccccc2)Oc2ccccc2-c2nc3cc(Cl)c(Cl)cc3nc21 (centres undefined),nt,-4.0%[13.5 µM],nt,nt,nt,nt
